From publication PMC5540273 (PLoS ONE, 2017)
“And” between values parts separate entries of the source, which are not always exact repeats. Equal entries are not always repeated. Where two headings read alike, the source gives them in different places.

Columns and labels:
[1] = system: PIKFYVE; conditions: concentration: 1 μM, replicates: in singlicate, n = 1
[2] = system: PIM1; conditions: concentration: 1 μM, replicates: in singlicate, n = 1
[3] = system: PIM2; conditions: concentration: 1 μM, replicates: in singlicate; n = 1
[4] = system: PIM3; conditions: concentration: 1 μM, replicates: in singlicate, n = 1
[5] = system: PIP5K1A; conditions: concentration: 1 μM, replicates: in singlicate, n = 1
[6] = system: PIP5K1C; conditions: concentration: 1 μM, replicates: in singlicate, n = 1
[7] = system: PIP5K2B; conditions: concentration: 1 μM, replicates: in singlicate, n = 1
[8] = system: T1, PIP5K2C; conditions: concentration: 1 μM, replicates: in singlicate, n = 1
T1 construct: gene PIP4K2C

[9] = system: T2, PKAC-alpha; conditions: concentration: 1 μM, replicates: in singlicate, n = 1
T2 construct: gene PRKACA

[10] = system: T3, PKAC-beta; conditions: concentration: 1 μM, replicates: in singlicate, n = 1
T3 construct: gene PRKACB
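Note: KINOMEscan kinase panel screen.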

SMILES | %Inh [1] [%] | %Inh [2] [%] | %Inh [3] [%] | %Inh [4] [%] | %Inh [5] [%] | %Inh [6] [%] | %Inh [7] [%] | %Inh [8] [%] | %Inh [9] [%] | %Inh [10] [%] | %Inh ([1]; 1 µM) | %Inh ([2]; 1 µM) | %Inh ([4]; 1 µM) | %Inh ([5]; 1 µM) | %Inh ([6]; 1 µM) | %Inh ([7]; 1 µM) | %Inh ([8]; 1 µM) | %Inh ([9]; 1 µM) | %Inh ([10]; 1 µM)
Cn1ccc2ncnc(Oc3ccc(NC(=O)Nc4ccncc4)c(Cl)c3)c21 | 8 | 0 | 13 | 1 | 24 | 5 | 11 | 0 | 1 | 2 | – | – | – | – | – | – | – | – | –
NCC(NC(=O)c1cc(-c2cn[nH]c2)c(-c2ccnc3[nH]ccc23)s1)c1ccccc1.O=C(O)C(F)(F)F.O=C(O)C(F)(F)F (stereo not drawn) [GSK1325775] | 0 | 39 | 16 | 41 | 50 | 80 | 71 | 49 | 98.7 | 98 | – | – | – | – | – | – | – | – | –
COc1ccc(Nc2nccc(N3CCC(NC(=O)Nc4cc(C)ccc4C)C3)n2)cc1 (stereo not drawn) [GSK1379741] | 0 | 0 | 0 | 0 | 1 | 25 | 10 | 9 | 0 | 0 | – | – | – | – | – | – | – | – | –
Cc1nnc(-c2ccc(C)c(-c3ccc(C(=O)Nc4ccc(NS(C)(=O)=O)cc4)cc3)c2)o1 [GW702865] | 4 | 0 | 0 | 0 | 52 | 26 | 17 | 18 | 0 | 0 | – | – | – | – | – | – | – | – | –
COc1cc2c(cc1OCCN1CCN(C)CC1)ncc1c3ccc(C#N)cc3[nH]c21 | 64 | 34 | 90.9 | 63 | 57 | 55 | 94.8 | 35 | 0 | 0 | – | – | – | – | – | – | – | – | –
CN(C(=O)c1ccc(-c2cc(-c3c[nH]nc3-c3ccccn3)ccn2)cc1)C1CCOCC1 [GW810083] | 40 | 0 | 0 | 0 | 0 | 31 | 0 | 49 | 0 | 0 | – | – | – | – | – | – | – | – | –
CCn1cnc2c(N)ncnc21 [GW345098] | 0 | 0 | 0 | 0 | 0 | 0 | 0 | 0 | 8 | 14 | – | – | – | – | – | – | – | – | –
Fc1ccc(-c2ncn(CCCN3CCOCC3)c2-c2cccnc2)cc1 [SB-211743] | 0 | 12 | 2 | 0 | 5 | 0 | 5 | 0 | 0 | 25 | – | – | – | – | – | – | – | – | –
Cc1cccc(-c2nc(-c3ccc(S(C)(=O)=O)cc3)sc2-c2ccncc2)c1 | 25 | 13 | 2 | 12 | 22 | 2 | 55 | 0 | 0 | 0 | – | – | – | – | – | – | – | – | –
Cl.Cl.Cl.Fc1ccc(-c2ncn(C3CCNCC3)c2-c2ccnc(Nc3ccccc3)n2)cc1 [SB-238039] | – | – | 0 | – | – | – | – | – | – | – | 5% and 24% | 15% and 2% | 19% and 0% | 46% and 0% | 25% and 0% | 24% and 0% | 48% and 41% | 64% and 46% | 73% and 65%
Fc1ccc(-c2nn3c(OCC(F)(F)F)cccc3c2-c2ccncc2)cc1 [GW514784] | 51 | 0 | 0 | 0 | 50 | 69 | 18 | 32 | 6 | 32 | – | – | – | – | – | – | – | – | –
O=C(Nc1cccc(-c2nn3ncccc3c2-c2ccnc(Nc3cccc(C(F)(F)F)c3)n2)c1)c1c(F)cccc1F [GSK299495] | 15 | 0 | 0 | 0 | 18 | 37 | 100 | 68 | 12 | 6 | – | – | – | – | – | – | – | – | –
Fc1ccc(-c2ncn(CCCN3CCOCC3)c2-c2ccccn2)cc1 [SB-211742] | 9 | 0 | 8 | 0 | 22 | 47 | 0 | 27 | 0 | 32 | – | – | – | – | – | – | – | – | –
Cc1nnc(-c2ccc3occ(-c4ccc(C(C)O)cc4)c3c2)o1 (stereo not drawn) | 0 | 24 | 80 | 31 | 0 | 4 | 27 | 17 | 7 | 17 | – | – | – | – | – | – | – | – | –
O=C(NOCC1CC1)c1ccc(F)c(F)c1Nc1ccc(I)cc1Cl | 40 | 0 | 0 | 0 | 0 | 3 | 0 | 0 | 0 | 0 | – | – | – | – | – | – | – | – | –
CCc1nc(-c2cccc(C)c2)c(-c2ccnc(NCc3ccccc3)c2)s1 | 0 | 21 | 0 | 25 | 0 | 14 | 38 | 0 | 0 | 0 | – | – | – | – | – | – | – | – | –
CC(C)(C)n1cnc2c(N)ncnc21 [SKF-97359] | 51 | 0 | 0 | 0 | 32 | 51 | 24 | 34 | 0 | 20 | – | – | – | – | – | – | – | – | –

SMILES | %Inh [1] [%] | %Inh [2] [%] | %Inh [3] [%] | %Inh [4] [%] | %Inh [5] [%] | %Inh [6] [%] | %Inh [7] [%] | %Inh [8] [%] | %Inh [9] [%] | %Inh [10] [%] | %Inh ([1]; 1 µM) | %Inh ([2]; 1 µM) | %Inh ([4]; 1 µM) | %Inh ([5]; 1 µM) | %Inh ([6]; 1 µM) | %Inh ([7]; 1 µM) | %Inh ([8]; 1 µM) | %Inh ([9]; 1 µM) | %Inh ([10]; 1 µM)
O=C(c1ccc(-c2cc(-c3c[nH]nc3-c3ccccn3)ccn2)cc1)N1CCOCC1 [GW812171] | 0 | 24 | 0 | 15 | 0 | 0 | 0 | 67 | 0 | 3 | – | – | – | – | – | – | – | – | –
O=c1cc(N2CCOCC2)nc2n(Cc3cccc(Cl)c3Cl)c(C3CC3)nn12 [GSK2358994] | 0 | 0 | 22 | 0 | 0 | 0 | 0 | 0 | 25 | 5 | – | – | – | – | – | – | – | – | –
N#Cc1ccc(-c2cc(-c3c[nH]nc3-c3ccccn3)ccn2)cc1 [GW693028] | 0 | 0 | 0 | 0 | 7 | 71 | 23 | 7 | 0 | 0 | – | – | – | – | – | – | – | – | –
O=C1Cc2cc(Nc3nc(NCc4cccc(S(=O)(=O)C(F)(F)F)c4)ncc3C(F)(F)F)ccc2N1 | 6 | 100 | 0 | 6 | 13 | 3 | 20 | 0 | 0 | 7 | – | – | – | – | – | – | – | – | –
NS(=O)(=O)c1cccc(-c2ccc3ncc(N4CCOCC4)nc3c2)c1 [GSK1535721] | 11 | 14 | 0 | 0 | 0 | 48 | 11 | 75 | 0 | 0 | – | – | – | – | – | – | – | – | –
COc1ccc(CNC(=O)NC2CCN(c3ccnc(Nc4ccc(OC)cc4)n3)C2)cc1 (stereo not drawn) [GSK1379727] | 29 | 0 | 0 | 0 | 0 | 57 | 4 | 33 | 0 | 0 | – | – | – | – | – | – | – | – | –
Cc1cn2c(=O)cc(N3CCOCC3)nc2n1Cc1cccc(Cl)c1Cl [GSK2334006] | 50 | 10 | 0 | 0 | 0 | 30 | 0 | 10 | 3 | 29 | – | – | – | – | – | – | – | – | –
O=c1cc(N2CCOCC2)nc2n(Cc3cccc4ccccc34)ccn12 [GSK2333389] | 0 | 0 | 0 | 0 | 0 | 0 | 40 | 0 | 0 | 8 | – | – | – | – | – | – | – | – | –
Cc1ccc(NC(=O)c2ccnc(N3CCN(C)CC3)c2)cc1-c1ccc(C(=O)NCC2CC2)cc1 [GW775604] | 0 | 0 | 0 | 4 | 0 | 0 | 0 | 0 | 0 | 0 | – | – | – | – | – | – | – | – | –
Cl.Nc1ncnc2occ(-c3ccc(NC(=O)Nc4cc(C(F)(F)F)ccc4F)cc3)c12 [SB-707548] | 25 | 23 | 0 | 0 | 28 | 57 | 36 | 45 | 9 | 0 | – | – | – | – | – | – | – | – | –
COc1ccc(Nc2ncc(C#N)c(Nc3ccccc3C(N)=O)n2)cc1N1CCN(C)CC1.Cl [GSK1558669] | 94.4 | 97.4 | 0 | 93.3 | 56 | 65 | 90 | 90.6 | 76 | 76 | – | – | – | – | – | – | – | – | –
CCc1ccnc(/C=C/c2n[nH]c3cc(Sc4ccccc4C(=O)NC)ccc23)c1 | 0 | 0 | 0 | 0 | 5 | 0 | 27 | 0 | 0 | 0 | – | – | – | – | – | – | – | – | –
COc1ccc(Nc2nccc(N3CCC(NC(=O)Nc4cccc(C(C)=O)c4)C3)n2)cc1 (stereo not drawn) [GSK1379731] | 0 | 0 | 0 | 0 | 0 | 24 | 12 | 3 | 2 | 0 | – | – | – | – | – | – | – | – | –
c1ccc(-c2n[nH]cc2-c2ccnc3ccccc23)nc1 [GW271431] | 0 | 8 | 0 | 3 | 0 | 0 | 15 | 4 | 9 | 14 | – | – | – | – | – | – | – | – | –
O=C(Nc1n[nH]c2cc(-c3cccc(F)c3)ccc12)C1CC1 [SB-735464] | 0 | 2 | 0 | 4 | 37 | 18 | 5 | 11 | 3 | 6 | – | – | – | – | – | – | – | – | –
CSc1ccc(-c2cc3ncnc(SCC(=O)O)c3s2)cc1 | 28 | 0 | 0 | 0 | 0 | 0 | 20 | 7 | 0 | 0 | – | – | – | – | – | – | – | – | –
